This is one part of a sample in which hits are shown more often than they occur.
KDM5B inhibitor: Primary screen for KDM5B Histone Demethylases FDH-coupled qHTS; Lysine-specific demethylase 5B (Homo sapiens), Q9UGL1; KDM5B demethylase, FDH-coupled NADH fluorescence (FDH is formaldehyde dehydrogenase); Potency, µM (titrated, usually from 57.7 µM), hits mostly inhibitors; hit rate 2.6% among 220,000; AID 1347165, 2019; active = well fitted inhibition curve with a large enough effect; note: 0% is about no effect; nearly all actives have a fitted effect of over 70% in size
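KDM5BΔAP (200 nM final) in 50 mM HEPES pH 7.5, 0.01% Tween-20 was preincubated 10 min at RT with compound over a concentration range. Substrate mix (H3K4me3 12.5 µM, α-KG 25 µM, Fe²⁺, ascorbate, NAD⁺, FDH) was added, and NADH fluorescence change over 30 min gave dose-response curves.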
An asterisk follows results filed as active; i = inactive. Potency is the fitted concentration of half-maximal effect.

SMILES	KDM5B inhibitor
Cc1ncc(-c2ccc(C)c(S(=O)(=O)N3CCN(c4cccc(Cl)c4)CC3)c2)o1	i
CN(C)c1cccc(-c2cnc3[nH]cc(CC(=O)N4CCOCC4)c3c2)c1	i
Cc1noc2c(NCCc3ccccn3)cc(-c3ccccc3)nc12	i
Cn1c(=O)c2nc(SCC(=O)c3ccccc3)n(C)c2n(C)c1=O	i
CN(C)CCNC(=O)c1ccc2nc(CCc3ccccc3)oc2c1	i
Cc1ccc(-c2cc3c(ccn3C)c(C(=O)NCCc3cnc[nH]3)n2)cn1	i
Cc1cc(C)c(CNC(=O)c2cc(-c3cnn(C)c3)cc3c2OCCN3C(C)C)c(=O)[nH]1	28µM*
CC(=O)Nc1ccc(N2C(=O)C(=O)/C(=C(/O)c3ccccc3)C2c2ccccc2)cc1 (centres undefined)	i
Fc1ccc(Br)cc1CNc1ccccc1	i
O=C(Nc1cccc(-c2nc3ccccc3o2)c1)c1cc([N+](=O)[O-])ccc1Cl	i
COc1ccc(-c2noc(CC3CCN(C(=O)CCc4ccccc4)CC3)n2)cc1	i
O=C(NC(Cc1ccccc1)C(=O)N1CCN(c2ncccn2)CC1)c1cccs1 (centres undefined)	i
COc1ccc(-c2nc(CSCC(=O)NC3CCCCCC3)co2)cc1	i
CC(C)(C)C(=O)N1N=C(c2ccco2)CC1c1ccc2nccnc2c1 (centres undefined)	i
C=C(C)Cn1c(SC(C)C)nc2c1c(=O)[nH]c(=O)n2C	i
CC(C)(C)c1ccnc(N[C@H]2CO[C@H]3[C@@H]2OC[C@@H]3NC(=O)CCCC(=O)O)n1	i
CC(C)=CC(=O)Nc1cccc2c1CCCC2	i
CCC(C)(C)C(=O)N1CCC2(CC1)CC(N(Cc1ccc(F)cc1)C1CC1)CCO2 (centres undefined)	i
Cc1ccc2c(CN3CCN(C)CC3)cc(=O)oc2c1C	i
O=C(CCc1c[nH]c2ccccc12)N1CCC(C(=O)N2CCCCCC2)CC1	i
Cc1noc2c(-c3cccnc3NCC3CCOCC3)cc(-c3ccccc3)nc12	32µM*
COc1cccc(-c2nc(C3CC(=O)N(c4ccc(F)cc4)C3)no2)c1 (centres undefined)	i
c1cc(N2CCCCC2)ccc1-c1n[nH]c(C2CCOC2)n1 (centres undefined)	22µM*
COc1ccc(-c2coc3cc(OCC(=O)N4CCN(c5ccccn5)CC4)ccc3c2=O)cc1	i
CCc1ccc(CNC(=O)c2cc3n(n2)CC(c2ccc4c(c2)OCO4)OC3)cc1 (centres undefined)	25µM*
SMILES	KDM5B inhibitor
O=C(c1ccccc1)N1CCN(Cc2ccc(=O)n(CC3CC3)c2)CC1	i
COc1ccc(-c2nnsc2C(=O)NCCC(C)C)cc1	i
Oc1ccccc1-c1cc(C2=CCOCC2)c2cncn2c1	32µM*
COCCNc1ncc(-c2ccc(NC(C)=O)cc2)c2c1OCC2	35µM*
COCCn1cnc2ccc(-c3ccc(F)cc3)nc2c1=O	35µM*
O=C(CCCc1ccccc1)NCc1nnc2cc(-c3nc(C4CC4)no3)ccn12	28µM*
COc1ccc(CN2CCCN(C(=O)c3cn(C)nc3-c3ccc4c(c3)OCCCO4)CC2)cc1	i
S=C(NCCc1ccccc1)Nc1ccccc1Cc1ccccc1	i
CC(C)c1ccc(CC(=O)N2CCCc3ncc(C(=O)NCc4cccnc4)cc32)cc1	i
O=C(c1ccc(OC2CCN(C(=O)c3ccoc3)CC2)nc1)N1CCOCC1	i
Cc1noc(C)c1-c1cc2cc(C(C)C)oc2c(-c2ccc(CO)cc2)n1	28µM*
CC(C)C[C@@H]1N[C@H](C(=O)N2CCN(C)CC2)Cc2c[nH]c3cccc1c23	32µM*
Cc1nc2c(ccc3c(C)c(C)[nH]c32)s1	i
O=C(Nc1nnc(-c2cccnc2)s1)C(=O)c1c[nH]c2ccccc12	i
COC[C@@H]1CN(c2ncccn2)C[C@H]1C(=O)Nc1ccc(OC)nc1	25µM*
COc1ccc(Cc2nc3nccc(-c4ccc(OC)c(OC)c4)n3n2)cc1	20µM*
O=C(CCc1ncc(-c2ccc(F)cc2F)o1)N1CCN(c2ccccc2)CC1	i
CN(C)S(=O)(=O)c1ccc(N2CCCCC2)c(C(=O)OC(C(=O)NC2CC2)c2ccccc2)c1 (centres undefined)	i
COc1ccc(C2Cn3nnc(-c4nc(-c5ccccc5)no4)c3CO2)cc1 (centres undefined)	i
COC(=O)c1ccc(C(=O)Nc2ccc(O)c(-c3nc4ccccc4o3)c2)cc1	i
CCOc1cc2c(cc1CNC(=O)c1cc(S(N)(=O)=O)c(Cl)cc1Cl)OC(C)C2 (centres undefined)	i
COCC1CCN(C(=O)C2CCCN(C(=O)c3ccccc3)CCC(=O)NCC2)CC1 (centres undefined)	i
Cc1ccccc1NC(=O)c1cnn2c1NC(C(=O)O)=CC2/C=C/c1ccccc1 (centres undefined)	i
CCN1CC(C(=O)N2CCN(CCOc3ccccc3)CC2)CC1=O (centres undefined)	25µM*
CCNC(=O)COC(=O)c1c(C)c(-c2ccccc2)nc2ccccc12	i
SMILES	KDM5B inhibitor
CC1CCC2(CC1)N=C(c1cccc(F)c1)C(=S)N2 (centres undefined)	i
CC(C)c1nnc(NC(=O)CCc2ncc(-c3ccccc3)o2)s1	i
Cc1cc(SCC(=O)NC(=O)NC2CC2)nc2ccccc12	i
CCc1cccc2c(C(CC(=O)NCCc3ccc(OC)c(OC)c3)c3ccccc3OC)c[nH]c12 (centres undefined)	i
COc1ccc(CCc2nc3nccc(-c4cccnc4)n3n2)cc1	i
CC1=C[C@@H](CNC2CCOCC2)[C@H](C(C)C)C[C@H]1Cc1nc2ccc(Cl)cc2[nH]1	i
Cc1ccc(Cl)cc1NC(=S)NCCSc1ccc(Cl)cc1	i
O=C1CC2(CCN(CC3CCCCC3)CC2)Oc2ccccc21	32µM*

Assay outcomes from PubChem BioAssay.
